# Source: PubChem
# A selection: hits, their analogues and other compounds. The true share with any hit is near 27%.
# CYP2C9 inhib – inhibitors of human CYP2C9. P11712. CYP2C9 Supersomes, luciferin-H conversion, luminescence. inhibition, % at 5 µM. 96,000 tested, 20% active;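 active = blocking of liver enzyme CYP2C9 beyond about 50% at 5 µM, limit read from the data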
# CYP2C19 inh – human CYP2C19 inhibition | AID 778 | P33261 | 96,000 tested, 21% active | inhibition, % at 5 µM | CYP2C19 Supersomes, luciferin-H EGE luminescence, 30 min;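 active = CYP2C19 inhibition above a set limit at 5 µM in the primary screen, cut at about 50% in these data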;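 also: plate controls were negative control wells for no effect and 2.5 mM tranylcypromine positive control for full effect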
# CYP2C9 act – CYP2C9 (human) activation | 96,000 tested, 1.4% active | P11712 | recombinant CYP2C9, luciferin-H conversion, luminescence; active compounds read high; factor 1 = untreated enzyme, 0 = blocked | activation factor at 5 µM;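 active = activation factor of 2 or more for CYP2C9 at a 5 µM dose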;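 also: 0 = sulfaphenazole-blocked wells and 1 = vehicle-only wells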
# Cav3 T inh – human Cav3.2 channel inhibition, primary screen | 100,000 tested, 4% active | B-score at 10 µM | AID 449739 | O95180 | Cav3.2-expressing cells, Fluo-4 calcium fluorescence FDSS; active compounds read low;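 active = single-dose well whose peak fluorescence ratio is a statistical outlier from its plate by either plate-standardised score or position-corrected B-score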
# CYP2C19 activ – increases human CYP2C19 enzyme activity; 96,000 tested, under 10 active; recombinant CYP2C19, luciferin-H EGE luminescence; active compounds read high; 0 = fully inhibited enzyme, 1 = untreated enzyme; activation factor at 5 µM;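 active = activation factor of at least 2 at 5 µM in the primary screen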;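 also: 0 = wells with 2.5 mM tranylcypromine and 1 = vehicle-only wells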
# Pyk2 oligo antag – antagonists of human Pyk2 oligomerization; Q14289; Q293 cells, Pyk2 FERM NanoBiT luminescence; active compounds read low; z-score (the deposit names both 25 µM and 10 µM); 99,000 tested, 0.83% active; AID 1347419;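 active = Z-score of -3 or lower, scaled per plate to the spread of control and sample wells; inactive = z-score above -3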;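 also: negative z-score means lost luminescence so less FERM oligomerization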
# Target sequence (Q14289 whole entry, looked up): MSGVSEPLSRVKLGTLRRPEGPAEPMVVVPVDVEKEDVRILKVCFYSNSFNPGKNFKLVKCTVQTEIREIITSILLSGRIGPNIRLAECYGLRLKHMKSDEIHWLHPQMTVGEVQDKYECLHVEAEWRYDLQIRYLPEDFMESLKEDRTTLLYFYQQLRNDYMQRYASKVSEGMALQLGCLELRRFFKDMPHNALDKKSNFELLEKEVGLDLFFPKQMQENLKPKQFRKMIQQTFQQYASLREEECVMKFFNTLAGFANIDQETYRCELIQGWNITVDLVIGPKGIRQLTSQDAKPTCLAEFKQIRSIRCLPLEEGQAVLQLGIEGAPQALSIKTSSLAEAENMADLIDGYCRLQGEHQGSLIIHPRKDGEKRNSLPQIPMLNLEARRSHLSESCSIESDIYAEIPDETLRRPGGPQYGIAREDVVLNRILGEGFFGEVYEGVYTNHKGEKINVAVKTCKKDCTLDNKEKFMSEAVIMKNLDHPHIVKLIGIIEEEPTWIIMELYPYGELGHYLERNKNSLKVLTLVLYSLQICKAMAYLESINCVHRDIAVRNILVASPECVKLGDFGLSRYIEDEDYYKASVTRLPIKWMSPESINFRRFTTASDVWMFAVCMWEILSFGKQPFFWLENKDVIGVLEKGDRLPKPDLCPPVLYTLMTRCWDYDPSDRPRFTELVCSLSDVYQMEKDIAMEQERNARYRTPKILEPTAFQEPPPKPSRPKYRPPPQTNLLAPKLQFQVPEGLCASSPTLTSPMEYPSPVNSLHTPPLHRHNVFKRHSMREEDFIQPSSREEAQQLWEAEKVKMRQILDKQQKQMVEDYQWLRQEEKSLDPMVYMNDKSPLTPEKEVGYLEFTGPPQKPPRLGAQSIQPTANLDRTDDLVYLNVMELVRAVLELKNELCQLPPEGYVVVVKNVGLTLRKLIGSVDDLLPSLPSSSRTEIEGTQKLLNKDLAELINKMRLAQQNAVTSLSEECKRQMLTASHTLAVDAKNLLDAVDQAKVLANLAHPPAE
# The depositor's hits bear a star; · = no result given.
SMILES,CYP2C9 inhib,CYP2C19 inh,CYP2C9 act,Cav3 T inh,CYP2C19 activ,Pyk2 oligo antag
COc1cc(OC)cc(C(=O)N2CCN(S(C)(=O)=O)CC2)c1,-23,12,1.2,0.22,0.9,-0.15
c1coc(-c2nnc(SCc3nc4ccccc4[nH]3)o2)c1,28,39,0.7,0.15,0.6,-0.6
Cc1cc(Nc2nnnn2-c2ccccc2)n(-c2ccc(Cl)cc2)n1,32,65*,0.7,-0.64,0.3,-1.8
CCSc1nc(N2CCCCC2)c2c(c1C#N)CCCC2,93*,69*,0.1,-0.056,0.3,-0.73
CC(=O)n1cc(C(C[N+](=O)[O-])SCCN)c2ccccc21 (centres undefined),44,29,0.6,-3.8*,0.7,1.5
O=C(OCCCC(=O)N1CCOCC1)c1ccccc1,-7,48,1.1,0.51,0.5,1.5
CCOC(=O)/C(=N/Nc1ccc(Cl)cc1)S(=O)(=O)c1ccccc1,20,12,0.8,0.44,0.9,-1.9
Cc1ccc(S(=O)(=O)N(CC(=O)O)Cc2ccccc2F)cc1,51*,-2,0.5,0.029,1,0.29
O=C(C1CCC(Cn2c(=S)[nH]c3ccccc3c2=O)CC1)N1CCN(c2ccccc2)CC1 (centres undefined),·,·,·,-4.7*,·,-0.27
CCC(C)N(C(=O)Cn1nnc2ccccc21)C(C(=O)Nc1ccc(F)cc1)c1cccc(OC)c1 (centres undefined),19,27,0.8,-1.9,0.7,-2
COc1ccccc1N1CCN(C(c2ccccc2Cl)c2nnnn2C(C)(C)C)CC1 (centres undefined),13,12,0.9,-6.8*,0.9,-2
CC(=O)Nc1ccc(S(=O)(=O)N2CCSC2c2ccccc2Cl)cc1 (centres undefined),3,12,1,-2,0.9,-2.2
COc1ccc(N(CC(=O)NCc2ccccc2)S(=O)(=O)c2c(C)noc2C)cc1,44,91*,0.6,0.16,0.1,0.25
CC1CCC(NC(=O)C2c3ccccc3C(=O)N2CCCN2CCOCC2)CC1 (centres undefined),8,-5,0.9,-0.45,1.1,0.28
CN1C(=O)c2cccc3c(S(=O)(=O)Nc4ccccn4)ccc1c23,·,·,·,0.59,·,0.52
CCOC(=O)N1CCC(NC(=O)CCC(=O)N2CC(C)Oc3ccc(Cl)cc32)CC1 (centres undefined),46,41,0.5,-0.29,0.6,-0.02
Cc1ccc(-c2nnn(CC(=O)N(c3ccccc3)C(C(=O)NC(C)(C)C)c3cccs3)n2)o1 (centres undefined),·,·,·,1.1,·,0.08
Cc1ccc(-c2nc3ccccc3[nH]2)cc1NC(=S)NC(=O)c1ccccc1Br,63*,38,0.4,0.41,0.6,-2.8
Cc1cc(C)n(CC(O)Cn2c3ccccc3c3ccccc32)n1 (centres undefined),61*,82*,0.4,-4.1,0.2,-2.4
COc1ccc(OC)c(Nc2nc(N)nc(CSc3nnc(N)s3)n2)c1,28,19,0.7,-0.45,0.8,0.63
CC(C)=CCc1cc2c(=O)c3c(O)c4c(cc3oc2c(O)c1O)OC(C)C4(C)C (centres undefined),·,·,·,-0.61,·,·
CCCCN(CC)S(=O)(=O)c1ccc(C(=O)Nc2nnc(CSC)o2)cc1,82*,-4,0.2,-1.2,1,-1.8
C/C(Cn1nnc([N+](=O)[O-])n1)=N\NC(=O)c1ccc(Cl)c(Cl)c1,5,13,0.9,0.23,0.9,-0.29
CCCCn1nc2cc(C(=O)NCC34CC5CC(CC(C5)C3)C4)ccc2c1OCC,71*,26,0.3,-0.82,0.7,·
COc1cccc(CNC(=O)Nc2cccs2)c1,54*,86*,0.5,-0.76,0.1,0.11
SMILES,CYP2C9 inhib,CYP2C19 inh,CYP2C9 act,Cav3 T inh,CYP2C19 activ,Pyk2 oligo antag
Cc1ccc(-c2nnc(N3CCN(C(=O)CSc4ncn[nH]4)CC3)c3ccccc23)cc1,64*,70*,0.4,2.8,0.3,-0.64
COC(=O)CCN(C(=O)C1C2CC3CC(C2)CC1C3)c1ccccn1 (centres undefined),5,-10,0.9,-0.2,1.1,-0.88
O=C(COc1ccccc1)Nc1ccc(OC(F)(F)C(F)F)c(NC(=O)COc2ccccc2)c1,54*,17,0.5,-1.5,0.8,1.3
Cc1cc(C)n(S(=O)(=O)c2cccc(Cl)c2Cl)n1,26,54*,0.7,0.62,0.5,-0.3
O=C(CS(=O)(=O)Cc1ccccc1)Nc1nc2ccccc2s1,55*,54*,0.5,-2.4,0.5,-0.4
Nc1nnnn1/N=C/c1cccc(Oc2ccccc2)c1,8,56*,0.9,-0.13,0.4,0.12
COc1ccc(C2C(C(=O)N3CCN(c4ccccc4)CC3)c3ccccc3C(=O)N2C)cc1OC (centres undefined),73*,35,0.3,0.46,0.7,-0.37
CC(C)OCCCNC(=O)C1CCC(=O)N1C(C)C (centres undefined),-8,-7,1.1,0.64,1.1,0.76
Cn1c(C(=O)OC(C(=O)NC2CCCC2)c2ccncc2)cc2sccc21 (centres undefined),72*,95*,0.3,0.24,0.1,-1.3
CN(C)/C=N/c1c(C#N)cnn1-c1ccccc1,-16,46,1.2,0.41,0.5,-0.04
CCC(CC)C(=O)NCc1ccccc1Cl,67*,45,0.3,0.7,0.5,-0.44
N#Cc1c(-c2ccccc2)c(-c2ccccc2)nn(CC(=O)NNC(=O)Nc2ccc(Cl)c(Cl)c2)c1=O,62*,24,0.4,-6.5*,0.8,-0.47
Cc1nc(NC(=O)c2ccccc2)sc1C1(C)CC(c2ccc(OC(F)(F)F)cc2)=NO1 (centres undefined),·,·,·,-1.4,·,·
COc1ccc(C(=O)NCc2ccccc2OC)cc1,·,·,·,0.22,·,-0.37
CC(C)(O[C@@H]1O[C@H](CO)[C@@H](O)[C@H](O)[C@H]1O)[C@H]1Cc2cc3ccc(=O)oc3cc2O1,·,·,·,1.3,·,·
COc1ccc2c(=O)c3c(=O)n(Cc4ccco4)c(-c4cc(OC)c(OC)c(OC)c4)nc3oc2c1,·,·,·,-0.053,·,-1.8
CC(C)c1nnc(NC(=O)CCC(=O)N2CCN(c3ccccn3)CC2)s1,-4,1,1,0.12,1,0.82
COc1cccc(N2CCN(C(=O)CN(c3ccc(C)cc3)S(=O)(=O)c3c(C)n[nH]c3C)CC2)c1,81*,58*,0.2,-1.8,0.4,·
C/C(=N\NC(=O)c1cccc(Br)c1)c1ccc(Br)cc1,11,12,0.9,0.1,0.9,0.15
O=C(NCc1ccccc1)c1ccc(CS(=O)(=O)c2ccccc2)o1,42,30,0.6,-0.097,0.7,0.21
COc1ccc(N2CCN(C(=O)c3ccc(NS(=O)(=O)c4cccc(F)c4)cc3)CC2)cc1,90*,24,0.1,-3.3,0.8,-0.13
Cc1nn(-c2ccccc2)c(Cl)c1C1C(C#N)=C(N)Oc2n[nH]c(C)c21 (centres undefined),78*,83*,0.2,1.1,0.2,0.51
COC(=O)C1=C(C)N(C)C(=O)NC1c1ccccc1 (centres undefined),13,6,0.9,0.7,0.9,-0.98
N#CC(c1ccc(O)cc1)N1CCOCC1 (centres undefined),·,·,·,0.83,·,1.7
COc1ccc2c(c1)c(=O)oc1cc(OCC(=O)N3CCC(C)CC3)ccc12,48,99*,0.5,-0.059,0,0.63
O=C(N/C(=C\c1ccccc1)C(=O)N1CCN(CCO)CC1)c1ccccc1,·,·,·,·,·,0.28
COc1ccc(CC(=O)c2ccc(OC)c(OC)c2C)cc1OC,·,·,·,·,·,1.9
